The record followed here is PubChem BioAssay (NCI).

Assay [1] can be described thus: NCI Yeast Anticancer Drug Screen. Data for the rad50 strain (AID 155).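 Also: 0% = growth of vehicle-only cultures of the same strain.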 Particulars: S. cerevisiae rad50 strain growth inhibition, active compounds read high. An outline of the steps: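 Genetically altered yeast (DNA repair pathway); compound treatment; growth inhibition vs vehicle ctrl.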
The nature of assay [2]: NCI Yeast Anticancer Drug Screen. Data for the mec2-1 strain (AID 157). Particulars: S. cerevisiae mec2-1 strain, active compounds read high. An outline of the steps: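 Growth inhibition is read against vehicle-treated controls after compound exposure of the mec2-1 yeast strain, which is defective in DNA damage repair or cell cycle control.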
Assay [3] in a line: NCI Yeast Anticancer Drug Screen. Data for the sgs1 mgt1 strain (AID 161).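 Also: 0% = growth of cultures given vehicle only.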 Particulars: S. cerevisiae sgs1 mgt1 strain, active compounds read high. Summed up:
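Compounds are added to genetically altered yeast, and growth is compared with cultures given vehicle alone to give percent inhibition.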

Assay [4] is described as follows: NCI Yeast Anticancer Drug Screen. Data for the cln2 rad14 strain (AID 165).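 Also: 0% = growth equal to vehicle treated cultures.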 Conditions: S. cerevisiae cln2 rad14 strain, active compounds read high. An outline of the steps: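 Growth inhibition, relative to vehicle-treated controls, is the read-out. The test organism is a yeast strain with defined genetic alterations, cln2 rad14.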
Assay [5] can be described thus: NCI Yeast Anticancer Drug Screen. Data for the bub3 strain (AID 167). Conditions: S. cerevisiae bub3 mutant strain, active compounds read high. Summed up: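 Yeast carrying a defined mutation is treated with each compound, and growth is compared with that of vehicle-exposed cells to give inhibition.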
A short description of assay [6]: NCI Yeast Anticancer Drug Screen. Data for the mlh1 rad18 strain (AID 175). Conditions: S. cerevisiae mlh1 rad18 strain growth inhibition, active compounds read high. Summed up:
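Cells of a genetically altered yeast strain, deficient in DNA damage repair, were treated with compound. Their growth was then compared with that of vehicle-treated cultures to give inhibition.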

The mark [7] stands for this setting: at 5.0 µM (retest, dose inferred, filed as 0.5).
The mark [8] stands for this setting: at 50.0 µM (retest, dose inferred, filed as 5.0).

This is part of a sample that, as a whole, favours compounds with a hit. Of some 79,000 tested, about 15% had one in any assay. Values without a mark were called inactive. Activity calls are given as the source filed them. Rule as the data show it: active = growth inhibition above about 70%; inactive = the rest.

Regarding `CCCCCC1OC(CCCCC)OC(CCCCC)O1` (configuration not stated), the growth inhibition in assay [1] (setting [7]) was -10%; in assay [1] (setting [8]) it was 33%; in assay [1] (at 50.0 µM), 10.2%; in assay [2] (setting [7]) it was 13%; in assay [2] (setting [8]), -19%; in assay [2] (at 50.0 µM), 6.6%. The growth inhibition in assay [3] (setting [7]) was 0%; in assay [3] (setting [8]), 7%; in assay [3] (at 50.0 µM), 16.3%; in assay [4] (setting [7]), 4%; in assay [4] (setting [8]) it was 3%; in assay [4] (at 50.0 µM), 8.25%. The growth inhibition in assay [5] (setting [7]) was -12%; in assay [5] (setting [8]), 20%; in assay [5] (at 50.0 µM), -13.9%; in assay [6] (setting [7]), -8%; in assay [6] (setting [8]), -3%; in assay [6] (at 50.0 µM) it was 11.7%.
Consider `Cc1ccc(-c2c3nc(c(-c4ccc(C)cc4)c4ccc([nH]4)c(-c4ccc(C)cc4)c4nc(c(-c5ccncc5)c5ccc2[nH]5)C=C4)C=C3)cc1.Cc1ccc(-c2c3nc(c(-c4ccc(C)cc4)c4ccc([nH]4)c(-c4ccc(C)cc4)c4nc(c(-c5ccncc5)c5ccc2[nH]5)C=C4)C=C3)cc1.O=S(=O)([O-])C(F)(F)F.[Pt+2].c1ccc([PH+](CCC[PH+](c2ccccc2)c2ccccc2)c2ccccc2)cc1`, for which the growth inhibition in assay [1] (setting [7]) was 19%; in assay [1] (setting [8]), 62%; in assay [1] (at 50.0 µM), 48.8%; in assay [2] (setting [7]), 13%; in assay [2] (setting [8]), 42%; in assay [2] (at 50.0 µM), 36.8%. The growth inhibition in assay [3] (setting [7]) is 13%; in assay [3] (setting [8]), 71% (active); in assay [3] (at 50.0 µM) it was 50.4%; in assay [4] (setting [7]), 3%; in assay [4] (setting [8]) it was 45%; in assay [4] (at 50.0 µM), -44.6%. Moreover, the growth inhibition in assay [5] (setting [7]) is 10%; in assay [5] (setting [8]), 63%; in assay [5] (at 50.0 µM), 38.8%; in assay [6] (setting [7]), 14%; in assay [6] (setting [8]) it was 60%; in assay [6] (at 50.0 µM) it was 68.5%.
For the molecule `CC(C)SC(=S)Nc1ccc(Cl)cc1`, the growth inhibition is -5% in assay [1] (setting [7]); 92% (active) in assay [1] (setting [8]); 97.8% (active) in assay [1] (at 50.0 µM); -1% in assay [2] (setting [7]); 98% (active) in assay [2] (setting [8]); 99% (active) in assay [2] (at 50.0 µM). Besides, the growth inhibition was 8% in assay [3] (setting [7]); 88% (active) in assay [3] (setting [8]); 97% (active) in assay [3] (at 50.0 µM); -18% in assay [4] (setting [7]); 64% in assay [4] (setting [8]); 96.8% (active) in assay [4] (at 50.0 µM). The growth inhibition in assay [5] (setting [7]) is 0%; in assay [5] (setting [8]), 91% (active); in assay [5] (at 50.0 µM) it was 99% (active); in assay [6] (setting [7]), 5%; in assay [6] (setting [8]), 96% (active); in assay [6] (at 50.0 µM), 98.9% (active).
As to `NNC(=O)c1ccccc1SSc1ccccc1C(=O)NN`, the growth inhibition in assay [1] (setting [7]) was 82% (active); in assay [1] (setting [8]), 99% (active); in assay [1] (at 50.0 µM) it was 99.3% (active); in assay [2] (setting [7]) it was 81% (active); in assay [2] (setting [8]) it was 99% (active); in assay [2] (at 50.0 µM), 99.7% (active). Moreover, the growth inhibition in assay [3] (setting [7]) is 74% (active); in assay [3] (setting [8]), 99% (active); in assay [3] (at 50.0 µM), 99.7% (active); in assay [4] (setting [7]), 51%; in assay [4] (setting [8]), 99% (active); in assay [4] (at 50.0 µM), 98.7% (active). The growth inhibition is 98% (active) in assay [5] (setting [7]); 99% (active) in assay [5] (setting [8]); 99.1% (active) in assay [5] (at 50.0 µM); 71% (active) in assay [6] (setting [7]); 99% (active) in assay [6] (setting [8]); 99.4% (active) in assay [6] (at 50.0 µM).
Consider `CC1(C)CCC(C)(C)c2cc(C(=O)Nc3ccc(C(=O)O)cc3)ccc21`, for which the growth inhibition in assay [1] (setting [7]) is 21%; in assay [1] (setting [8]) it was 99% (active); in assay [1] (at 50.0 µM), -12.2%; in assay [2] (setting [7]), 22%; in assay [2] (setting [8]), 96% (active); in assay [2] (at 50.0 µM), -18.1%. For the same molecule, the growth inhibition in assay [3] (setting [7]) is 20%; in assay [3] (setting [8]) it was 99% (active); in assay [3] (at 50.0 µM), 0.8%; in assay [4] (setting [7]), 36%; in assay [4] (setting [8]), 97% (active); in assay [4] (at 50.0 µM), -8.75%. Moreover, the growth inhibition is 13% in assay [5] (setting [7]); 98% (active) in assay [5] (setting [8]); 4% in assay [5] (at 50.0 µM); 34% in assay [6] (setting [7]); 97% (active) in assay [6] (setting [8]); 5.75% in assay [6] (at 50.0 µM).
Consider `COc1ccc(-c2c(-c3ccccc3)c(C)nc3[nH]c(=S)[nH]c(=S)c23)cc1OC`, for which the growth inhibition was -4% in assay [1] (setting [7]); 69% in assay [1] (setting [8]); 92.2% (active) in assay [1] (at 50.0 µM); -2% in assay [2] (setting [7]); 58% in assay [2] (setting [8]); 92.8% (active) in assay [2] (at 50.0 µM). Moreover, the growth inhibition in assay [3] (setting [7]) was 7%; in assay [3] (setting [8]), 89% (active); in assay [3] (at 50.0 µM) it was 94.4% (active); in assay [4] (setting [7]) it was 7%; in assay [4] (setting [8]), 81% (active); in assay [4] (at 50.0 µM), 93.2% (active). Also, the growth inhibition is 0% in assay [5] (setting [7]); 91% (active) in assay [5] (setting [8]); 69.8% in assay [5] (at 50.0 µM); -30% in assay [6] (setting [7]); 79% (active) in assay [6] (setting [8]); 94.9% (active) in assay [6] (at 50.0 µM).
As for `OCC(O)Cc1c(Cl)c(Cl)c(Oc2c(Cl)c(Cl)c(CC(O)CO)c(Cl)c2Cl)c(Cl)c1Cl` (configuration not stated), the growth inhibition was 5% in assay [1] (setting [7]); 7% in assay [1] (setting [8]); 11.3% in assay [1] (at 50.0 µM); 5% in assay [2] (setting [7]); 10% in assay [2] (setting [8]); 14.6% in assay [2] (at 50.0 µM). For the same molecule, the growth inhibition was 18% in assay [3] (setting [7]); 16% in assay [3] (setting [8]); 4.95% in assay [3] (at 50.0 µM); -9% in assay [4] (setting [7]); -9% in assay [4] (setting [8]); -8.05% in assay [4] (at 50.0 µM). Further, the growth inhibition in assay [5] (setting [7]) is -1%; in assay [5] (setting [8]) it was 11%; in assay [5] (at 50.0 µM), 64.7%; in assay [6] (setting [7]) it was -1%; in assay [6] (setting [8]), 1%; in assay [6] (at 50.0 µM) it was 8.75%.
As for `c1csc(-c2nccc3c2[nH]c2ccccc23)c1`, the growth inhibition in assay [1] (setting [7]) was -18%; in assay [1] (setting [8]) it was 92% (active); in assay [1] (at 50.0 µM) it was 88% (active); in assay [2] (setting [7]), -17%; in assay [2] (setting [8]), 94% (active); in assay [2] (at 50.0 µM), 92.8% (active). Also, the growth inhibition in assay [3] (setting [7]) is -29%; in assay [3] (setting [8]), 95% (active); in assay [3] (at 50.0 µM) it was 90.2% (active); in assay [4] (setting [7]), -13%; in assay [4] (setting [8]), 83% (active); in assay [4] (at 50.0 µM) it was 91% (active). Further, the growth inhibition was -42% in assay [5] (setting [7]); 97% (active) in assay [5] (setting [8]); 91.3% (active) in assay [5] (at 50.0 µM); -19% in assay [6] (setting [7]); 94% (active) in assay [6] (setting [8]); 86.7% (active) in assay [6] (at 50.0 µM).
With `O=C1c2ccccc2-c2ccc(N3C(=O)C4CCCCC4C3=O)cc21` (configuration not stated), the growth inhibition in assay [1] (setting [7]) is -5%; in assay [1] (setting [8]), 95% (active); in assay [1] (at 50.0 µM) it was -31.3%; in assay [2] (setting [7]), -4%; in assay [2] (setting [8]) it was 96% (active); in assay [2] (at 50.0 µM), 5.4%. Moreover, the growth inhibition in assay [3] (setting [7]) is -4%; in assay [3] (setting [8]), 96% (active); in assay [3] (at 50.0 µM), -9.15%; in assay [4] (setting [7]) it was -8%; in assay [4] (setting [8]), 95% (active); in assay [4] (at 50.0 µM), -36.8%. In addition, the growth inhibition in assay [5] (setting [7]) was 41%; in assay [5] (setting [8]), 95% (active); in assay [5] (at 50.0 µM), 74.9% (active); in assay [6] (setting [7]), -4%; in assay [6] (setting [8]), 94% (active); in assay [6] (at 50.0 µM) it was -26.2%.
